Screening data as filed in PubChem BioAssay.
VDR inhibitor – inhibitors of human vitamin D receptor; P11473; VDR-SRC2-3 peptide fluorescence polarization, 2 h; Potency, µM, without a hit: max response, negative = inhibition, usual class: inhibitors; 400,000 compounds, 0.93% hits; AID 504847; also: % is scaled to controls: 0 for no effect and ±100 for the full control effect
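VDR–SRC2-3 interaction, FP format. Cmpds 23 nl via pintool, brief spin, 2 h ambient incubation.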
HP1b chromo inh – blocks HP1-beta chromodomain binding to methylated histone tails; AID 540317; Potency, µM (doses to about 114 µM), inactives show at the highest dose activity change, negative = inhibition, actives largely listed as inhibitors; 390,000 compounds, 0.56% hits; AlphaScreen HP1-beta / biotin-H3K9me3 peptide binding; P83916; also: nearly all actives have a fitted effect of over 70% in size
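AlphaScreen: HP1-beta (50 nM) preformed 30 min with biotin-H3(1-18)K9me3 peptide (50 nM) in PBS pH 7.4, 0.01% Tween-20. Compound added for 30 min at RT, then streptavidin donor/nickel chelate acceptor beads (10 ug/mL) for 30 min.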
PLK1 PBD block – PLK1 (human) polo-box domain binding inhibition; Plk1 PBD binding of FITC phosphopeptide, fluorescence polarization; 360,000 compounds, 2.8% hits; Potency, µM, without a hit: max response, negative = inhibition, most hits filed as inhibitors; P53350; also: series mostly up to about 57 µM; % is scaled to controls: 0 for no effect and ±100 for the full control effect; nearly all actives have a fitted effect of over 65% in size
L3MBTL1 inh – inhibitors of human L3MBTL1 | AlphaScreen L3MBTL1–H3K9me1 peptide binding | Potency, µM (top dose mostly 57.1 µM), for inactives: at the top dose activity, negative = inhibition, actives largely listed as inhibitors | 230,000 compounds, 0.66% hits; also: % is scaled to controls: 0 for no effect and ±100 for the full control effect; nearly all actives have a fitted effect of over 60% in size
Target sequence (Q9Y468 whole entry, looked up): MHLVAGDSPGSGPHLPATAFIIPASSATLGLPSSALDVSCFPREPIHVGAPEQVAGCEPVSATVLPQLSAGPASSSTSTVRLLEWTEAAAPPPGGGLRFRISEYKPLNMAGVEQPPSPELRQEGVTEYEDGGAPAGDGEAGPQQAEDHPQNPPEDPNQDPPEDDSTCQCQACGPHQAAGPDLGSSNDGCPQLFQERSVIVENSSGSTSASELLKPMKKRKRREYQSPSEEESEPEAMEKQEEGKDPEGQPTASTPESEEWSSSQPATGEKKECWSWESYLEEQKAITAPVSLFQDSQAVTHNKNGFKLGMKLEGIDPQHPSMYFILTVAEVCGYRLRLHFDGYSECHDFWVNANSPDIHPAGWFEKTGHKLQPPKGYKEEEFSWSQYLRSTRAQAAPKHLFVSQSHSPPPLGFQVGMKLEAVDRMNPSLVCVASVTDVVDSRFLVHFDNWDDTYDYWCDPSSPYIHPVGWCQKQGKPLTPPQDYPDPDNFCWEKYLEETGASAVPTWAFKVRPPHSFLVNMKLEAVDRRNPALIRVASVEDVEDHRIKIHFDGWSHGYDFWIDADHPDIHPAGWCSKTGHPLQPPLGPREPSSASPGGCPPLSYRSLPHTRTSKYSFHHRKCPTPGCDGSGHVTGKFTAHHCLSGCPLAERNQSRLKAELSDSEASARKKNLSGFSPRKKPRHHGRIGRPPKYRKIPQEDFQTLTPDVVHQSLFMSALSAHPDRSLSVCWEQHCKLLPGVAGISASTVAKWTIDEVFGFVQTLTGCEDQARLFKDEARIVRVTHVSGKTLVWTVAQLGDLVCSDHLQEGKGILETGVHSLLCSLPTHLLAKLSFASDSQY
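Read-out is AlphaScreen signal from streptavidin donor and nickel chelate acceptor beads (10 ug/mL final each) bridging L3MBTL1 (50 nM) and biotinylated K9-monomethylated H3(1-15) peptide (75 nM), after 30 min compound exposure at room temperature.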
JMJD2A Tudor – JMJD2A Tudor domain (human) inhibition | O75164 | AlphaScreen JMJD2A-Tudor / H3K4me3 peptide binding | Potency, µM (doses to about 114 µM), for the others: at the highest dose activity change, negative = inhibition, hits mostly inhibitors | AID 504339 | 390,000 compounds, 4.4% hits; also: % is scaled to controls: 0 for no effect and ±100 for the full control effect; nearly all actives have a fitted effect of over 50% in size
BAZ2B inh – blocks human BAZ2B; 360,000 compounds, 4.4% hits; AID 504333; AlphaScreen BAZ2B-H3K14Ac peptide displacement; Q9UIF8; Potency, µM (doses to about 114 µM), inactives show top-dose activity change, negative = inhibition, hits mostly inhibitors; also: % is scaled to controls: 0 for no effect and ±100 for the full control effect; nearly all actives have a fitted effect of over 60% in size
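Inhibition is scored as reduced AlphaScreen emission. The BAZ2B/b-H3(5-23)K14Ac complex (50 nM each) in PBS pH 7.4, 0.01% Tween-20 meets compound (up to 110 uM) for 30 min at RT before bead addition.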
* marks the source's active call; other numbers are inactive results; ? = inconclusive; · = no result shown; ! = repeats disagree; [ ] = remark or other dose. Hits are enriched below; roughly 6.9% of the tested compounds scored in any of these assays. Calls follow the shape of the dose curve; as a rule, active = well fitted curve in the direction sought with a large enough effect; inconclusive = small, poorly fitted or top-dose-only effect, or another doubt; inactive = no such curve, though single readings can be large; an effect the other way counts as inactive or inconclusive. Potency is read from the fitted curve at half-maximal effect.

SMILES	VDR inhibitor	HP1b chromo inh	PLK1 PBD block	L3MBTL1 inh	JMJD2A Tudor	BAZ2B inh
O=C(N=Nc1c(O)[nH]c2ccccc12)c1cc(-c2ccc(F)cc2)n[nH]1	0%	35%	-5%	-5%	-17%	-39%
COc1cccc(C=Nc2cc(C(C)C)c(O)cc2C)c1O	50µM*	79µM*	-22%	·	56µM*	·
CSc1nc(SCCO)c2sc3nc(-c4ccco4)c4c(c3c2n1)CC(C)(C)OC4	-13%	15%	-20%	-93%	?	32µM*
CCCN1CCN(C(=O)c2oc3ccccc3c2NC(=O)COc2ccc(OC)cc2)CC1	20µM*	29%	-6%	·	-6%	-26%
CNc1nc2c(c(=O)n(C)c(=O)n2C)n1CC(O)COc1ccc(OC)cc1 (stereo not drawn)	-14%	12%	·	·	-25%	?
O=C(CSc1ncnc2sc3c(c12)CCCCC3)NCc1ccco1	-14%	29%	-10%	·	-16%	?
O=C(Nc1ccc(NC(=O)c2ccccc2Cl)nc1)c1ccncc1	15%	3%	-3%	15%	-17%	-4%
CCCCNC(=S)N(C)/N=C/c1ccc(OCc2ccc(C(=O)OC)cc2)c(OC)c1	-12%	3%	-1%	2%	-15%	-8%
COc1ccc(C(=O)NC(=S)Nc2ccc(N3CCCC3)cc2)cc1	-3%	-10%	-19%	-17%	-19%	-28%
CCCOc1ccc2c(c1)C(=NN=C(N)N)c1cc(OCCC)ccc1-2	-16%	?	-13%	·	28µM*	40µM*
O=[N+]([O-])c1nn(-c2ccc3c(c2)OCCO3)n(O)c1=Nc1ccccc1	-11%	-34%	-1%	-28%	45µM*	40µM*
O=S(=O)(c1ccccc1)c1nc(-c2ccccc2)oc1N1CCCC1	?	6%	?	-17%[2.29 µM]	79µM*	-4%
O=C(CNC(=O)/C=C/c1ccco1)N=Nc1c(O)[nH]c2ccccc12	-2%	39%	?	·	-4%	56µM*
Cc1nnnn1/C(=C\c1ccccc1)C(=O)OCC(=O)Nc1cccc(S(=O)(=O)N(C)C)c1	45µM*	30%	-22%	-3%	-23%	-2%
COc1ccc(CCNC(=O)CCn2c(=O)c3ccccc3n(Cc3c(C)cc(C)cc3C)c2=O)cc1OC	-8%	16%	·	·	-6%	0%
Cc1noc(C)c1CSc1nc2ccccc2nc1NS(=O)(=O)c1ccc(Cl)cc1	-7%	-31%	6µM*	0%	2%[11.4 µM]	·
COc1cc(/C=N/NC(=O)[C@H](Cc2c[nH]c3ccccc23)NC(=O)OCC(C)C)cc([N+](=O)[O-])c1O	-13%	-17%	-9%	-3%	?	40µM*
COc1cc(O)c2c(c1)OC(c1ccc(O)cc1)CC2=O (stereo not drawn)	50µM*	74%	-9%	3%	-23%	-10%
S=C(c1ccc(-c2cc(Cl)ccc2Cl)o1)N1CCCCC1	-17%	?	-1%	-3%	?	28µM*
Cc1nnc(NC(=O)c2ccc(S(=O)(=O)N3CCCCC3C)cc2)o1 (stereo not drawn)	-5%	27%	-11%	·	?	15%
O=C(Oc1ccc(C(=S)N2CCOCC2)cc1Br)c1cc(Cl)ccc1Cl	-20%	-2%	?	-8%	-19%	-29%
COc1ccc(C2N3CC4(C)CN2CC(c2ccccc2)(C3)C4=O)cc1 (stereo not drawn)	2%	13%	·	·	?	-12%
Cc1ccc(CNC(=O)CN(c2ccc(Cl)cc2Cl)S(=O)(=O)c2ccccc2)cc1	6%	36%	·	·	-4%	-7%
Cc1cc(C)cc(N2CC(C)(C)C2=O)c1	5%	45%	-12%	14%	-4%	9%
Cc1ccc(F)cc1NC(=O)N1c2ccccc2NC(=O)CC1C (stereo not drawn)	7%	30%	-15%	6%	1%	1%
O=C(COc1ccccc1F)N1N=C(c2cccs2)CC1c1ccco1 (stereo not drawn)	-18%	-24%	-18%	-28%	14µM*	?
COc1ccc(CCNC(=O)Cc2ccc(OC)c(OC)c2)cc1OC	13%	16%	-11%	7%	-12%	-4%
